Test results as given in PubChem BioAssay (Tox21).
Records with an inconclusive call do not appear. Calls of active or inactive are those of the source. Calls come from the whole dose curve; as a rule, active = well fitted inhibition curve with a large enough effect in the repeat runs; inconclusive = weak or mixed curves; inactive = no such curve, though single readings can be large or run the other way.

Target: Cytochrome P450 2D6 (Homo sapiens) (UniProt P10635)
Assay: Cytochrome P450 Family 2 Subfamily D Member 6 (CYP2D6) small molecule antagonists: luciferase reporter qHTS assay (AID 1671196); note: nearly all actives have a fitted effect of over 50% in size
Conditions: P450-Glo CYP2D6 enzyme assay, luciferin luminescence, 1 h; series mostly up to 115 µM; activity change, negative = inhibition: at the top concentration
Outline: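 Read-out is luminescence from luciferin formed by CYP2D6 turnover of a proluciferin substrate, recorded as relative luminescence units. Reactions ran 1 h at room temperature after NADPH regeneration solution was added.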
% is set by controls: 0 for no effect and ±100 for the full control effect; potency is the fitted concentration of half-maximal effect.

Chain of Cytochrome P450 2D6 (Homo sapiens) (P10635 whole entry, looked up): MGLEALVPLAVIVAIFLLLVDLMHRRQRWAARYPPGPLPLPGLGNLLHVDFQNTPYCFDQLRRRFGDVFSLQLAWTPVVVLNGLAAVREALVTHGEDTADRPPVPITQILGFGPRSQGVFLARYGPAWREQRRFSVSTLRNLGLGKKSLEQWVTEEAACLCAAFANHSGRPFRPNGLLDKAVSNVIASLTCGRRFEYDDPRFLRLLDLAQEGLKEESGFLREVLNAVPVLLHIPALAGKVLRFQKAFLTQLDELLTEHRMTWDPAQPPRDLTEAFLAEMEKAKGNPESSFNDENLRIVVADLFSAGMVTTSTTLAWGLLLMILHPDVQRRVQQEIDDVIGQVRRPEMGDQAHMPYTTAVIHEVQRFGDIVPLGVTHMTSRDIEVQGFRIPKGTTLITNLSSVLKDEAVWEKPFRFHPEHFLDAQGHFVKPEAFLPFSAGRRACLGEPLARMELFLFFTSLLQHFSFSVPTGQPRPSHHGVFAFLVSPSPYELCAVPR

Structure (SMILES) | activity change, negative = inhibition | Potency
O=C(N[C@H]1N=C(c2ccccc2F)c2cccc3c2N(CC3)C1=O)c1cc2ccccc2[nH]1 | -8.77% [at 53 µM] (inactive) | 
Brc1cccc(-c2ccccc2)c1 | -14% (inactive) | 
COc1ccc2c3c1O[C@H]1[C@H](O)CC[C@H]4[C@@H](C2)N(C)CC[C@@]341 | -26.3% (inactive) | 
N#CC(C#N)=NNc1cccc(Cl)c1 |  | 63.3 µM (active)
c1ccc2c(c1)cc1ccc3cccc4ccc2c1c34 | -9.04% (inactive) | 
ClC1(Cl)C2(Cl)C3(Cl)C4(Cl)C(Cl)(Cl)C5(Cl)C3(Cl)C1(Cl)C5(Cl)C24Cl (centres undefined) | -7.56% (inactive) | 
C[N+]1(C)[C@@H]2CC[C@H]1CC(OC(=O)C(CO)c1ccccc1)C2 (some centres undefined) | -26.3% [at 53 µM] (inactive) | 
CCCCCON=O | -25.1% (inactive) | 
C=CC(=O)[O][Sn]([CH2]CCC)([CH2]CCC)[CH2]CCC |  | 1.26 µM (active)
CC[N+]1(CC)CCC(OC(=O)C(O)(c2ccccc2)c2ccccc2)C1 (centres undefined) |  | 8.71 µM (active)
COP(=S)(NC(C)C)Oc1ccc(C)cc1[N+](=O)[O-] (centres undefined) |  | 44.8 µM (active)
Cc1ccc(C)c2ccccc12 | -39.1% (inactive) | 
O=[N+]([O-])c1ccc(CCl)cc1 | -19.8% (inactive) | 
c1ccc(Nc2ccc(Nc3ccccc3)cc2)cc1 |  | 39.8 µM (active)
O=c1c2ccccc2c(=O)c2c1cc(Cl)c1[nH]c3c([nH]c12)c(Cl)cc1c(=O)c2ccccc2c(=O)c13 | -0.54% (inactive) | 
CC(C)N(C(=O)CCl)c1ccccc1 |  | inactive
NC1CCC(CC2CCC(N)CC2)CC1 (centres undefined) |  | 35 µM (active)
CN1C(=O)[C@@H](NC(=O)c2cc3ccccc3[nH]2)N=C(c2ccccc2)c2ccccc21 | -18% [at 53 µM] (inactive) | 
CCNc1nc(NC(C)C(C)C)nc(SC)n1 (centres undefined) | -5.93% (inactive) | 
